Assay outcomes: PubChem BioAssay, National Center for Advancing Translational Sciences (NCATS)
Pf growth 96h = P. falciparum growth inhibition at 96 hour, primary screen for plastid delayed-death inhibitors; P. falciparum luciferase reporter growth, 96 h; Potency, µM (series often up to 28.7 µM), inactives show top-dose activity change, negative = inhibition, actives largely listed as inhibitors; 320,000 compounds, 6.9% hits; AID 504834; further: on the % scale 0 is the no-effect control and ±100 the full control effect
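Plates of compound plus infected erythrocytes (2% hematocrit, 0.05% parasitemia final) incubate 96 hours, 37 C, 5% CO2. Detection reagent added; reduced luminescence from the parasites' luciferase reporter flags inhibition.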
SARS PLpro yeast = blocks SARS-CoV papain-like protease in a yeast assay; S. cerevisiae expressing SARS-CoV PLpro, growth rescue; Potency, µM (top dose mostly 32.9 µM), inactives show at the highest dose activity, positive = growth rescue, actives largely listed as activators; 330,000 compounds, 0.19% hits; AID 485353; calls by dose curve; further: 0% is about no effect; nearly all actives have a fitted effect of over 55% in size
Pf growth 48h = inhibits P. falciparum growth in the first generation, 48 h; 310,000 compounds, 5.9% hits; AID 504832; P. falciparum luciferase growth in erythrocytes, 48 h; Potency, µM (highest dose often 28.7 µM), for inactives: at the top dose activity change, negative = inhibition, usual class: inhibitors; further: on the % scale 0 is the no-effect control and ±100 the full control effect
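In quantitative HTS format, infected erythrocytes bearing luciferase-reporter parasites were treated for a single generation at 37 C. Luminescence after adding detection reagent served as the growth measure.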
NS1 function inh = inhibitors of influenza NS1 protein function; Potency, µM (series often up to 46.1 µM), for the others: at the top dose activity, positive = more growth; 270,000 compounds, 0.4% hits; calls by dose curve; further: actives are rising curves; nearly all actives have a fitted effect of over 50% in size
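Compounds were scored for reversing the slow growth caused by influenza A NS1 in S. cerevisiae, measured by optical density at 600 nm. Assay medium contained 2% galactose at pH 6.0; NS1-free yeast of the same strain were the positive control.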
* = called active by the depositor; ? = inconclusive; nt = not tested or not shown; [ ] = another dose, or the depositor's remark. In the library only some 10% were active in any assay of this set; here they are far more common. Unless noted, the call rests on the fitted dose curve; in most records, active means well fitted inhibition curve with a large enough effect; inconclusive means small, poorly fitted or top-dose-only effect, or another doubt; inactive means no such curve, though single readings can be large or run the other way. Potency means the concentration at half of the fitted maximal effect.

SMILES	Pf growth 96h	SARS PLpro yeast	Pf growth 48h	NS1 function inh
Cc1sc2ncnc(N(C)Cc3ccco3)c2c1C	-29%	?	nt	-112%
CCOC(=O)c1c(C)[nH]c(C(=O)OC(C)C(=O)NC2CCCCC2C)c1C (stereo not drawn)	?	-6%	?	nt
Cc1c(OCc2ccccc2)c(=O)ccn1Cc1ccc(F)cc1	2.3µM*	-4%	?	nt
Cc1ccc(NC(=O)CCC(=O)N/N=C/c2cccnc2)cc1	3.7µM*	-1%	12%	-1%
Cc1cccc[n+]1CCCCCCCCCC[n+]1ccccc1C	-15%	-2%	?	0%
CN(CCN1CCc2ccccc2C1)Cc1nc(Cc2ccccc2F)no1	10µM*	0%	?	1%
C=C(C)CNC(=S)NNC(=O)CCn1c2cc(Cl)ccc2c2ccc(Cl)cc21	82%	19%	7.4µM*	?
COc1cc(OC)c2ccc(=O)oc2c1C(CC(=O)N1CCOCC1)c1ccc2c(c1)OCO2 (stereo not drawn)	?	1%	-20%	-1%
Cc1ccc(S(=O)(=O)N(CC(=O)c2ccc(Cl)cc2)C(=O)N2CCN(C)CC2)cc1	25%	-2%	17%	nt
CC[C@@H](C)[C@H](CNC)NC[C@@H](Cc1cccc2ccccc12)NCCc1cccc(C(F)(F)F)c1	7.4µM*	-2%	?	-2%
CCN1C(=O)C(CC(=O)Nc2ccc(OC)cc2)N(Cc2ccc(OC)c(OC)c2)C1=S (stereo not drawn)	?	0%	10µM*	0%
CS(=O)(=O)N1CCc2cc(-c3csc(NCC4CCCO4)n3)ccc21 (stereo not drawn)	?	2%	9.3µM*	17%
O=C(NCCSCc1c(F)cccc1Cl)c1ccco1	-20%[5.75 µM]	-20%	?	-163%
Cc1ccc(Nc2nc(N)nc(COC(=O)C3=COCCO3)n2)cc1	128%	0%	329%	nt
CC(C)(C)c1ccc(OCCC(=O)NNC(=O)c2ccncc2)cc1	10%	-12%	2%	nt
CCN(CC)C(=O)Oc1c(Cl)cc(Cl)c2cccnc12	24%	0%	-7%	-2%
Cc1ccc(NC(=O)COc2cccc(-n3cnnn3)c2)cc1S(=O)(=O)N1CCOCC1	?	0%	13µM*	nt
COc1ccc(CCC(=O)Nc2ccc(S(=O)(=O)N3CCOCC3)cc2)cc1	231%	1%	-18%	7%
Cc1ccc(N(CC(=O)N2CCCC2)S(C)(=O)=O)cc1C	7.4µM*	-2%	-17%	-5%
Cc1ccc(CNC(=O)C(CC(C)C)OC(=O)c2ccco2)cc1 (stereo not drawn)	-6%	-1%	22%	-2%
COC(=O)[C@H](CC(C)C)NS(=O)(=O)N[C@@H](CC(C)C)C(=O)OC	36%	3%	31%	nt
COc1ccc(CN2C(=O)c3ccccc3C2=O)cc1	0%	2%	?	-16%
CC1CC2(CCCCC2)Nc2ccc3ccccc3c21 (stereo not drawn)	-21%	2%	10µM*	-4%
COc1ccc(S(=O)(=O)N(C)CC(=O)NCc2ccccc2)cc1OC	43%	0%	-8%	-1%
COc1ccc(C(C(=O)NC2CCCC2)N(CCO)C(=O)Cn2nnc(-c3ccc(C)o3)n2)cc1OC (stereo not drawn)	?	2%	6%	-4%
SMILES	Pf growth 96h	SARS PLpro yeast	Pf growth 48h	NS1 function inh
COc1ccc(Cc2c(O)nc(SCC(=O)c3ccc(OC)cc3)[nH]c2=O)cc1	-62%[1.15 µM]	0%	4%	-2%
CCn1c(SCC(=O)Nc2ccccc2)nc2c1c(=O)n(C)c(=O)n2C	12µM*	-24%	12%	4%
COc1cc2nc(SCc3ccc(C(F)(F)F)cc3)n(Cc3cccs3)c(=N)c2cc1OC	0%	-2%	?	14%
COc1ccc(NC(=O)CN2CCC(n3c(C)nc4cc(F)ccc43)CC2)c(OC)c1	4%	10%	?	2%
CCOC(=O)c1c(NC(=O)CN(CC)CC)sc2c1CCN(C(=O)OCC)C2	8.3µM*	4%	9.3µM*	-26%
O=C(CSC1=Nc2ccccc2C2=NC(Cc3c[nH]c4ccccc34)C(=O)N12)NC1CCCCC1 (stereo not drawn)	nt	5%	nt	4%
Oc1cc2c(cc1O)C1c3ccc(O)c(O)c3OCC1(O)C2 (stereo not drawn)	2.6µM*	0%	?	0%
c1ccc2c(c1)[nH]c1c(N3CCSCC3)ncnc12	8%	-2%	0%	8%
CCn1c(=O)cc(SCC(=O)NCc2cccnc2)c2ccccc21	9.3µM*	0%	36%	3%
